22 compounds from PubChem BioAssay (EPA / NIEHS) can be followed below.

Records with an inconclusive call do not appear. Active and inactive are the calls of the source. Rule for the calls: active = hit-call score of the fitted dose curve at least 0.9, where 1 is the maximum; inconclusive = response in the unintended direction; inactive = score below 0.9.

Read-out in the assay: organic anion transporter (SLCO1B1), SLCO1B1 (gene 10599)
The experiment in a line: CLD_SLCO1B1_48hr: CellzDirect (CLD) Gene Expression Assay for organic anion transporter (SLCO1B1) at 48 hours (AID 2283707). The essentials: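 Primary human hepatocytes from two donor preparations dosed daily for two days with multiple concentrations, 0.2% DMSO vehicle. SLCO1B1 mRNA at 48 h by quantitative nuclease protection assay, chemiluminescence; gain-of-signal fitted versus DMSO.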
Take `COc1cc(Cl)c(OC)cc1Cl`: the call was inactive. Next, `COC(=O)NS(=O)(=O)c1ccc(N)cc1`: “inactive”.

As to `O=P(O)(O)CCCl`, the compound was classed as inactive. With `CO/N=C(/C1=NOCCO1)c1ccccc1Oc1ncnc(Oc2ccccc2Cl)c1F`, the call was inactive. Take `CC(C)=CC1C(C(=O)OCc2coc(Cc3ccccc3)c2)C1(C)C` (configuration not stated): the call was inactive. With `O=c1n(Cl)c(=O)n(Cl)c(=O)n1Cl`, the compound was called inactive. Regarding `Nc1c(Cl)c(F)nc(OCC(=O)O)c1Cl`, the compound was classed as inactive. Regarding `Nc1cnn(-c2ccccc2)c(=O)c1Cl`, the compound was called inactive. With `Nc1c(Cl)c(Cl)nc(C(=O)O)c1Cl`, the result was inactive.

In the case of `CS(=O)(=O)c1cc(C(F)(F)F)ccc1C(=O)c1cnoc1C1CC1`, the call was inactive. Next, `COC(=O)NC(=S)Nc1ccccc1NC(=S)NC(=O)OC`: “inactive”. With `O=C(O)c1c(Cl)ccc2cc(Cl)cnc12`, the result was inactive.

Take `N#CN=C1SCCN1Cc1ccc(Cl)nc1`: the compound was classed as inactive. For the compound `CC(C)C1(C)N=C(c2ncccc2C(=O)O)NC1=O` (configuration not stated), the outcome was inactive. Take `C=C(C)CN(CC)c1c([N+](=O)[O-])cc(C(F)(F)F)cc1[N+](=O)[O-]`: the outcome was inactive. As to `CCN(CC)C(=O)C(C)Oc1cccc2ccccc12` (configuration not stated), the outcome was inactive.

Consider `Cc1c(COC(=O)[C@@H]2[C@H](/C=C(\Cl)C(F)(F)F)C2(C)C)cccc1-c1ccccc1`, for which the compound was called inactive. For `Clc1cccc(C(Cl)(Cl)Cl)n1`, the compound was classed as inactive. Turning to `CCCC(=NOCC)C1=C(O)CC(CC(C)SCC)CC1=O` (configuration not stated), the result was inactive. On to `CCOc1cc(C(C)(C)C)ccc1C1COC(c2c(F)cccc2F)=N1` (configuration not stated), for which the compound was called inactive. Turning to `CNC(=O)N(C)c1nnc(C(C)(C)C)s1`, the call was inactive.

Regarding `CC(C)N1C(=O)c2ccccc2NS1(=O)=O`, the outcome was inactive.
